Cycloheximide cs = Cycloheximide Counterscreen for Small Molecule Inhibitors of Shiga Toxin. cell reporter, cycloheximide protein synthesis inhibition counterscreen. 12% of 300,000 active. max response, %; in the data active means max response mostly above about 13%, no sharp cut-off; inactive means mostly below about 14%; further: read at 38.3 µM for the half of the compounds with a filed dose; 0% is about no effect
AMA1-RON2 inh = qHTS for Inhibitors of AMA1-RON; Towards Development of Antimalarial Drug Lead: Primary Screen. Plasmodium falciparum AMA1 (3D7) - RON2 peptide interaction. AlphaScreen AMA1-biotinylated RON2 peptide binding. Potency, µM (series often up to 58.2 µM), for the others: top-dose activity change, negative = inhibition, actives largely listed as inhibitors. 0.2% of 360,000 active;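 further: potency means the concentration at half of the fitted maximal effect; 0% = vehicle wells and -100% = peptide control; nearly all actives have a fitted effect of over 45% in size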
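AMA1 (3D7) with his tag at 25 nM final met compounds first, then biotinylated RON2 peptide at 25 nM; detection used donor plus acceptor beads, 10 µg/mL apiece, read by AlphaScreen after 30 min at room temperature.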
AmpC detergent = qHTS Inhibitors of AmpC Beta-Lactamase (assay with detergent) | P00811 | AmpC hydrolysis of nitrocefin, absorbance 480 nm, 0.01% Triton | Potency, µM (top dose mostly 114 µM), for the others: top-dose activity change, negative = inhibition, hits mostly inhibitors | 0.041% of 370,000 active;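 further: potency means the concentration at half of the fitted maximal effect; 0% = no-compound wells and -100% = no-enzyme wells; nearly all actives have a fitted effect of over 25% in size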
Target sequence (P00811 whole entry, looked up): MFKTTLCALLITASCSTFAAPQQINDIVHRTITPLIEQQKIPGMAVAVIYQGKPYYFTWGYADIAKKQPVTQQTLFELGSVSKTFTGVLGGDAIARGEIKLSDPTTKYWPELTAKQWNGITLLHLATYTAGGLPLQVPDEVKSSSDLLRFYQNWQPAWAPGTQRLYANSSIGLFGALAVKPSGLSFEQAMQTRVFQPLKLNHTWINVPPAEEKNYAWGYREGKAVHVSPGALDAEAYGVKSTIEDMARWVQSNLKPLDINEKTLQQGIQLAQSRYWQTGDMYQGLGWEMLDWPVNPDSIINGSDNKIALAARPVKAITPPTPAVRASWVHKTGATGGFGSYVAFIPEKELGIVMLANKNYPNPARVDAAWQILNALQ
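AmpC (5.3 nM in the dispensed reagent) in 20 mM phosphate pH 7.0 with 0.01% (detergent screen) or 0.0001% Triton X-100 was preincubated with compounds for 15 min at room temperature. Nitrocefin was then added from an 800 uM solution, and hydrolysis was followed at 480 nm.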
Shiga toxin inh = A qHTS for Small Molecule Inhibitors of Shiga Toxin; inhibition, % at 38.7 µM; AID 2315, 2010; Vero cells, Shiga toxin protein synthesis inhibition reporter; 9.2% of 290,000 active; in the data active means inhibition mostly above about 28%, no sharp cut-off; inactive means mostly below about 43%; further: 0% is about no effect
SARS PLpro yeast = qHTS of Yeast-based Assay for SARS-CoV PLP | Potency, µM (series often up to 32.9 µM), for the others: top-dose activity, positive = growth rescue, hits mostly activators | 0.19% of 330,000 active | S. cerevisiae expressing SARS-CoV PLpro, growth rescue | AID 485353, 2010; calls by dose curve; further: potency means the concentration at half of the fitted maximal effect; 0% is about no effect; nearly all actives have a fitted effect of over 55% in size
AmpC inh no detg = qHTS Inhibitors of AmpC Beta-Lactamase (assay without detergent) | P00811 | AmpC nitrocefin hydrolysis, absorbance 480 nm, 0.0001% Triton | Potency, µM (doses to about 57.1 µM), without a hit: at the highest dose activity change, negative = inhibition, actives largely listed as inhibitors | 0.52% of 330,000 active | AID 485341, 2010;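 further: potency means the concentration at half of the fitted maximal effect; plate controls were no compound for no effect and no enzyme for full effect; nearly all actives have a fitted effect of over 20% in size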
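AmpC (5.3 nM in the dispensed reagent) in 20 mM phosphate pH 7.0 with 0.01% (detergent screen) or 0.0001% Triton X-100 was preincubated with compounds for 15 min at room temperature. Nitrocefin was then added from an 800 uM solution, and hydrolysis was followed at 480 nm.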
* marks the source's active call; other numbers are inactive results; [ ] = remark or other dose. Many of the other results were omitted from the sample, so hits are more common in it than they were. Unless noted, the call rests on the fitted dose curve; in most records, active means well fitted curve in the direction sought with a large enough effect; inconclusive means small, poorly fitted or top-dose-only effect, or another doubt; inactive means no such curve, though single readings can be large; an effect the other way counts as inactive or inconclusive.

Screening c1ccc2cc(OCCCn3ccnc3)ccc2c1 returned Cycloheximide cs 17*, AMA1-RON2 inh inconclusive, AmpC detergent inconclusive, Shiga toxin inh 17, SARS PLpro yeast -5% and AmpC inh no detg -11%.
For O=C(COc1ccc(Cl)cc1Cl)NC(=O)NC1CCCC1 the results were AMA1-RON2 inh -4%, AmpC detergent -8%, SARS PLpro yeast -4% and AmpC inh no detg -19%.
Screening O=C(Nc1ccccc1)C1=C[C@H](c2ccccc2)C[C@H](OCCCCO)O1 returned AMA1-RON2 inh -11%.
`O=C(Cc1ccccc1)Nc1nccs1` gave Cycloheximide cs -1, AMA1-RON2 inh -6%, AmpC detergent inconclusive, Shiga toxin inh 5, SARS PLpro yeast -1% and AmpC inh no detg -25%.
Screening COC(=O)N=Nc1c(O)[nH]c2ccc(Br)cc12 returned Cycloheximide cs -1, AMA1-RON2 inh -18%, AmpC detergent 0%, Shiga toxin inh 5, SARS PLpro yeast -2% and AmpC inh no detg -15%.
Screening Cc1ccc(C(C(=O)NC2CCCCC2)N(Cc2ccco2)C(=O)C2COc3ccccc3O2)o1 (configuration not stated) returned Cycloheximide cs 3, AMA1-RON2 inh -8%, AmpC detergent -9%, Shiga toxin inh 15, SARS PLpro yeast -1% and AmpC inh no detg 1%.
CCCCCCCCS(=O)c1sc2nc3c(cc2c1N)CCCC3 (configuration not stated) was read as AMA1-RON2 inh 5%.
For COCC(C)n1c(C)cc(C(=O)CSc2nc3ccccc3c(=O)[nH]2)c1C (configuration not stated) the results were Cycloheximide cs 16*, AMA1-RON2 inh 12%, AmpC detergent inconclusive, Shiga toxin inh 45, SARS PLpro yeast 3% and AmpC inh no detg -21%.
`O=C(CC(c1ccccc1)C1CCCCC1=O)c1ccco1` (configuration not stated) gave Cycloheximide cs 38*, AMA1-RON2 inh 1%, AmpC detergent -3%, Shiga toxin inh 63*, SARS PLpro yeast 23% and AmpC inh no detg -13%.
COc1ccc(/C=N/NC(=O)c2nonc2C)cc1 was read as Cycloheximide cs 44*, AMA1-RON2 inh 0%, AmpC detergent -6%, Shiga toxin inh 62*, SARS PLpro yeast -9% and AmpC inh no detg -8%.
For O=C(N/N=C/c1ccc(Sc2ccccn2)o1)c1cccc([N+](=O)[O-])c1 the results were Cycloheximide cs -1, AMA1-RON2 inh 8%, AmpC detergent inconclusive, Shiga toxin inh 8, SARS PLpro yeast 18% and AmpC inh no detg 10µM*.
O=c1[nH]cnc2nn(-c3ccccc3)nc12 was read as Cycloheximide cs 14, AMA1-RON2 inh -1%, AmpC detergent -15%, Shiga toxin inh 84*, SARS PLpro yeast 0% and AmpC inh no detg -4%.
CCN(CC)C(=O)c1sc2nc(-c3ccc(OC)cc3)cn2c1C was read as Cycloheximide cs 38*, AMA1-RON2 inh 0%, AmpC detergent -6%, Shiga toxin inh 77*, SARS PLpro yeast -1% and AmpC inh no detg 46%.
For O=C(CSc1nc2nn(-c3ccccc3)c(=O)c-2c2n1CCCCC2)NCCc1ccccc1 the results were Cycloheximide cs 0, AMA1-RON2 inh 4%, AmpC detergent inconclusive, Shiga toxin inh -11, SARS PLpro yeast 0% and AmpC inh no detg -29%[11.4 µM].
`COc1cccc(NC(=O)C(=S)NC2CCCCC2)c1` gave Cycloheximide cs 50*, AMA1-RON2 inh 28%, AmpC detergent -2%, Shiga toxin inh 106*, SARS PLpro yeast -3% and AmpC inh no detg -7%.
For O=C(Nc1nnc(Cc2ccc(Cl)cc2)s1)c1cccs1 the results were Cycloheximide cs -1, AMA1-RON2 inh -13%, AmpC detergent 3%, Shiga toxin inh 16, SARS PLpro yeast -1% and AmpC inh no detg -9%.
Screening CCC1SC(=NC(=O)c2ccc(Cl)c(Cl)c2)NC1=O (configuration not stated) returned Cycloheximide cs 20*, AMA1-RON2 inh 4%, AmpC detergent -5%, Shiga toxin inh 43, SARS PLpro yeast -18% and AmpC inh no detg -42%.
Screening CCC(=O)c1ccc(N2CCC(C)CC2)c(F)c1 returned Cycloheximide cs 30*, AMA1-RON2 inh 11%, AmpC detergent 5%, Shiga toxin inh 36*, SARS PLpro yeast 4% and AmpC inh no detg -21%.
`O=[N+]([O-])c1ccccc1CSc1nnc2ccccn12` gave Cycloheximide cs 40*, AMA1-RON2 inh -9%, AmpC detergent 2%, Shiga toxin inh 53*, SARS PLpro yeast -1% and AmpC inh no detg -15%.
NC(=O)[C@@H]1CC2(CC(c3cccc(NC(=O)[C@H]4CCC(=O)N4)c3)=NO2)CN1C(=O)c1ccc(Cl)cc1 (some centres not stated) was read as Cycloheximide cs -5, AMA1-RON2 inh -6%, AmpC detergent -2%, Shiga toxin inh -4, SARS PLpro yeast 0% and AmpC inh no detg 19%.
For O=C(CSc1nc2ccccc2o1)N/N=C/c1ccco1 the results were Cycloheximide cs 21*, AMA1-RON2 inh 74%, AmpC detergent -3%, Shiga toxin inh 50*, SARS PLpro yeast -2% and AmpC inh no detg -20%.
Clc1ccc(-c2nnc(-c3cccc4ccccc34)o2)cc1 was read as AMA1-RON2 inh 8%.
`Cc1ccc(-n2nc3ccc(NC(=O)c4cccc([N+](=O)[O-])c4C)cc3n2)cc1` gave Cycloheximide cs 28*, AMA1-RON2 inh -13%, AmpC detergent -15%, Shiga toxin inh 52, SARS PLpro yeast 13% and AmpC inh no detg -30%.
Screening Cc1onc(-c2c(F)cccc2Cl)c1C(=O)O/N=C(\N)c1ccc([N+](=O)[O-])o1 returned Cycloheximide cs 18, AMA1-RON2 inh -13%, AmpC detergent inconclusive, Shiga toxin inh 36*, SARS PLpro yeast -6% and AmpC inh no detg -32%.
Screening Cc1ccc(CNC(=O)c2ccc(Br)o2)cc1 returned Cycloheximide cs 20*, AMA1-RON2 inh -9%, AmpC detergent 5%, Shiga toxin inh 75, SARS PLpro yeast -25% and AmpC inh no detg -4%.
